This is a sample that favours compounds with a hit; in the whole collection about 2.1% have one here.
IEC-6 cytotox – cytotoxicity in IEC-6 intestinal epithelial cells, primary screen, cytotoxicity control for KLF5 inhibitor project, cell-based, luminescence | hit rate 0.78% among 290,000 | AID 1825, 2009 | IEC-6 cytotoxicity, luminescence viability | inhibition, % at 5 µM; in the data active means inhibition above about 22%
APP 5UTR inh – inhibitors of APP translation via 5'UTR reporter, primary screen, APP 5'UTR luciferase, SH-SY5Y cells; SH-SY5Y APP 5'UTR-luciferase reporter, luminescence; inhibition, % at 2 µM; hit rate 0.82% among 190,000; AID 1285, 2008;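 active means inhibition above a set limit, derived from the sample mean plus 3 SD, cut at about 45% in these data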
aSyn 5UTR inh – MLPCN primary screen, SNCA 5' untranslated region; hit rate 0.82% among 300,000; inhibition, % (tested at 7.5 µM); alpha-synuclein 5'UTR reporter, inhibitor activity; in the data active means inhibition above about 60%;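 further: H4 neuroglioblastoma cells stably carrying SNCA 5'UTR luciferase fusion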
KLF5 inhibitor – KLF5 expression inhibitors, primary screen, DLD-1 cells, luminescence. DLD-1 KLF5 promoter-luciferase reporter. inhibition, % at 5 µM. hit rate 0.23% among 290,000. AID 1700, 2009;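 active means inhibition above a per-plate limit of that plate's mean compound inhibition plus 3 SD, cut at about 60% in these data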;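 further: higher means less KLF5 promoter-driven luciferase light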
BaF3 parental – parental Ba/F3 cell viability inhibition, counter-screen for JAK2V617F inhibitor project, murine pro-B, CellTiter-Glo luminescence | CellTiter-Glo ATP luminescence | inhibition, % at 5.6 µM | hit rate 1.1% among 220,000 | AID 1486, 2009;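 active means inhibition above a per-campaign cutoff, the mean inhibition of all tested compounds plus 3 SD, cut at about 27% in these data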
Ba/F3 V617F tox – reduced viability of JAK2V617F-dependent Ba/F3 cells, primary screen, JAK2V617F inhibitor project, cell-based, Ba/F3 EpoR-JAK2V617F, luminescence. ATP luminescence. inhibition, % at 5.6 µM. hit rate 1.1% among 220,000. AID 1446, 2008;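 active means inhibition above the campaign mean plus 3 SD over all tested compounds, cut at about 24% in these data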;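 further: cytokine-independent growth of Ba/F3 cells driven by EpoR plus mutant JAK2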
BaF3 tox 2 – parental Ba/F3 cell viability inhibition, counter-screen for JAK2V617F inhibitor project, murine pro-B, CellTiter-Glo luminescence; shares compounds with Ba/F3 V617F tox; cells kept alive by added IL-3; inhibition, % at 5.6 µM; hit rate 31% among 580; AID 1520, 2009;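 active means cell growth inhibition above the hit limit set in the earlier mutant JAK2 cell screen, cut at about 27% in these data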
JAK2V617F confrm – viability loss in Ba/F3 EpoR-JAK2V617F cells, confirmation, JAK2V617F inhibitor project, cell-based, luminescence, triplicate; shares compounds with Ba/F3 V617F tox; CellTiter-Glo luminescence; inhibition, % at 5.6 µM; hit rate 66% among 580;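 active means mean inhibition above the hit cutoff derived in the earlier primary screen, cut at about 25% in these data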;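 further: higher means lower luminescence from reduced cell ATP and viability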
Of the large screens only hits and unclear results are named; the others gave an inactive call (follow-up assays come after a bar, where shown).

O=C(/C=C/c1ccc(O)c(O)c1)c1ccc(S(=O)(=O)N2CCCCCC2)cc1	Ba/F3 V617F tox 44.3 | BaF3 tox 2 inactive | JAK2V617F confrm 85.2
CC(=O)c1ccccc1OCCCN1CCCCC1	none
Cc1[nH]n(C(N)=S)c(=O)c1N=Nc1cccc(C(F)(F)F)c1	none (no result: APP 5UTR inh, BaF3 parental, Ba/F3 V617F tox)
C=CCNC(=S)NNC(=O)c1cccn(Cc2ccc(Cl)cc2Cl)c1=O	Ba/F3 V617F tox 29.5 | BaF3 tox 2 inactive | JAK2V617F confrm inactive
CNC(=O)c1c(NC(=O)C2=COCCO2)sc(C)c1C	none (no result: IEC-6 cytotox, APP 5UTR inh, KLF5 inhibitor, BaF3 parental, Ba/F3 V617F tox)
Cc1ccc(NC(=O)c2ccc([N+](=O)[O-])o2)cc1C	IEC-6 cytotox 45.4, Ba/F3 V617F tox 36.9 | BaF3 tox 2 31.0 | JAK2V617F confrm 93.3
O=C(/C=C/c1ccc([N+](=O)[O-])cc1)NC1CC2CCC1C2 (centres undefined)	none
O=C(O)/C=C\c1cccc(-n2nnnc2SCc2ccccc2F)c1	none (no result: APP 5UTR inh, BaF3 parental, Ba/F3 V617F tox)
CC(=O)n1cc(N(C(=O)CCl)c2ccccc2)c2ccccc21	aSyn 5UTR inh 106, Ba/F3 V617F tox 96 (no result: APP 5UTR inh) | BaF3 tox 2 98 | JAK2V617F confrm 99
O=C(Nc1ccc(Cl)cc1)/C(=C/c1cccc(O)c1)c1nc2ccccc2s1	Ba/F3 V617F tox 68.3 | BaF3 tox 2 inactive | JAK2V617F confrm 98.3
S=C(Nc1ccccc1)N(Cc1ccccc1)Cc1ccncc1	none
CCOc1cc(CNc2ccc3c(c2)OCCO3)cc(Br)c1OCC(N)=O	none
CC(C)C[C@H](NC(=O)OC(C)(C)C)c1nnc(SCC(=O)Nc2ccc(Br)cc2)o1	Ba/F3 V617F tox 99 | BaF3 tox 2 inactive | JAK2V617F confrm inactive
CN1/C(=C\C(=O)CSc2nnc(NCc3ccccc3)s2)C(C)(C)c2ccccc21	Ba/F3 V617F tox 33 | BaF3 tox 2 inactive | JAK2V617F confrm inactive
CC(/C=C/c1ccccc1)=N\NC(=O)Cn1cncn1	Ba/F3 V617F tox 31.3 (no result: APP 5UTR inh) | BaF3 tox 2 inactive | JAK2V617F confrm inactive
Cc1nc2c(-c3ccc(F)cc3)c(C)nn2c(C)c1CCC(=O)Nc1ccccc1F	Ba/F3 V617F tox 79.0 (no result: APP 5UTR inh) | BaF3 tox 2 inactive | JAK2V617F confrm inactive
C=CCn1c(CNC(=O)c2ccco2)nnc1SCC(=O)N1c2ccccc2Sc2ccccc21	Ba/F3 V617F tox 71 | BaF3 tox 2 inactive | JAK2V617F confrm inactive
O=C(NCc1ccc(Cl)cc1)c1cccnc1	none
Cc1ccc(C(=O)N2CCC(C(=O)Nc3cccc([N+](=O)[O-])c3)CC2)cc1	none (no result: APP 5UTR inh, BaF3 parental, Ba/F3 V617F tox)
CC1(C)Cc2nc3sc4c(SCC(=O)NCc5ccco5)ncnc4c3cc2CO1	Ba/F3 V617F tox 71.6 (no result: aSyn 5UTR inh) | BaF3 tox 2 61.8 | JAK2V617F confrm 89.5
Cc1cc(C)cc(N2CC(C(=O)NC3CCCCC3)CC2=O)c1 (centres undefined)	none (no result: APP 5UTR inh, BaF3 parental, Ba/F3 V617F tox)
CCOC(=O)c1[nH]c(C)c(C(=O)N2CCN(c3ccccc3)CC2)c1C	none
O=C(O)CCC(=O)Nc1ccc(C(=O)OC2CCCCC2)cc1	none
COc1ccc(C2=NOC(C(=O)NCc3cccs3)C2)cc1 (centres undefined)	none
CCOCCCNc1ncnc2c1[nH]c1ccccc12	none
Cc1ccc(-c2nc3cc(NC(=O)C(C)C)ccc3o2)cc1C	none
c1ccc(-c2nnc3sc(CN4CCc5ccccc54)cn23)cc1	Ba/F3 V617F tox 35 | BaF3 tox 2 30 | JAK2V617F confrm 30
COc1ccc(S(=O)(=O)NC2CCCC2)cc1C(N)=O	none (no result: APP 5UTR inh, BaF3 parental, Ba/F3 V617F tox)
O=C(N/N=C\c1ccc(-c2ccc([N+](=O)[O-])cc2)o1)c1ccc2c(c1)OCO2	none
Oc1ccc(/C=N/Nc2nccnc2Cl)c(O)c1	aSyn 5UTR inh 88, Ba/F3 V617F tox 32 (no result: APP 5UTR inh) | BaF3 tox 2 71 | JAK2V617F confrm 91
COc1cccc(/C=N/Nc2ncnc3scc(-c4ccccc4)c23)c1O	APP 5UTR inh 89.4, aSyn 5UTR inh inconclusive, KLF5 inhibitor 79.8, Ba/F3 V617F tox 40.6 | BaF3 tox 2 92.4 | JAK2V617F confrm 97.7

Bioassay records deposited in PubChem by several laboratories.
